Experimental data published in PubChem BioAssay AID590 (National Center for Advancing Translational Sciences (NCATS), 2007).
The campaign covered roughly 59,000 compounds. About 6,500 (11%) were called active. Roughly 15% stayed inconclusive and do not appear here. No stated cut-off is given here; in the data, active means max dye-equivalent concentration above about 10 nM; inconclusive means mostly about 1.1 nM to 9.6 nM; inactive means weaker than that. What follows is part of a selection rich in actives, with near analogues and random picks from the rest.

experiment: qHTS Assay for Spectroscopic Profiling in A350 Spectral Region; details: Compound autofluorescence, 340/450 nm, Alexa 350 dye-equivalents; hits give high values

Max dye-equivalent concentration, inactive:
CC(=O)NC(C)c1nc2ccccc2n1Cc1ccccc1F (centres undefined), O=C(O)C1CC(=O)N(Cc2cccnc2)C1 (centres undefined), COC(=O)c1ccccc1NC(=O)C1CCN(S(=O)(=O)c2cc(OC)ccc2OC)CC1, Cc1cc(C(=O)CC#N)c(C)n1CC(F)(F)F, CCn1c(SCC(=O)Nc2ccc3c(c2)OCCO3)nc2c(c1=O)SC(C)C2 (centres undefined), CCC(c1nnnn1C1CCCC1)N1CCN(C(=O)c2ccco2)CC1 (centres undefined), O=C1CSC(=O)N1CCOCCN1C(=O)CSC1=O, COc1ccccc1CNc1cc(-c2ccccc2CN(C)C)ncn1, Cc1cccc(-n2c(N)cc(=O)nc2SC(C)C(=O)NC2CCCCC2)c1 (centres undefined), CC1CCc2sc3nc(N4CCN(CCO)CC4)n4ncnc4c3c2C1 (centres undefined), O=C(Nc1cccc(NC(=O)N2CCN(c3ccccc3)CC2)c1)N1CCN(c2ccccc2)CC1, CN1CCN(c2ncncc2-c2ccc(C(=O)N(C)C)cc2)CC1, Cc1cccc(Cn2c(N3CCN(c4ccccc4)CC3)nc3c2c(=O)n(C)c(=O)n3C)c1, COc1ccccc1Nc1ncc(C(C)=O)c(C)n1, S=c1c2[nH]cnc2ncn1CCSc1ncnc2nc[nH]c12, O=C(c1ccc2c(c1)N(Cc1ccc(F)cc1)C(=O)CS2)N1CCOCC1, CC1(C)C(=O)C2(CCCCC2)C(=O)OC1c1cccs1 (centres undefined), FC(F)(F)c1cccc(Nc2ncnc3ccccc23)c1, O=C(O)COc1nsnc1N1CCOCC1, Cc1ccc(-c2csc3nnc(SCC(=O)NCc4ccco4)n23)cc1, c1ccc(CSCCc2ccncc2)cc1, CN(C(=O)CSc1nnnn1-c1ccccc1)C1CCCCC1, Cn1cc(-c2nc3cncnc3n(-c3ccccc3)c2=O)c2ccccc21, Cc1c(NC(=O)c2cccnc2)c(=O)n(-c2ccccc2)n1C, O=C(NCc1ccc2c(c1)OCO2)c1ccc2c(c1)C(=O)N(CC1CCCO1)C2=O (centres undefined), COC(=O)c1ccc(CSc2ccccc2C)o1, Cc1ccccc1CSc1nnc(-c2ccccn2)n1N, COc1ccc(OC)c(NC(=O)CSc2nc3cccnc3n2C)c1, CCOC(=O)CSc1nncc2ccc(OC)c(OC)c12, N#CCSc1nc2ccccc2c(=O)n1-c1ccccc1, O=C(NC12CC3CC(CC(C3)C1)C2)N1CCCC(CO)C1 (centres undefined), CCOc1ccccc1-n1c(SCC(=O)N2CCCC2)nnc1-c1ccoc1C, COC(=O)C1=C(C)NC2=C(C(=O)c3ccccc32)C1c1ccc(-c2ccc(C(=O)O)cc2)o1 (centres undefined), CCOC(=O)c1cc2sccc2n1Cc1ccc(C#N)cc1, CCCCNC(=O)CSc1nnc(-c2ccco2)n1C, O=C1c2oc3ccc(Br)cc3c(=O)c2C(c2cccc(F)c2)N1CCO (centres undefined), COc1c(C)cccc1C(=O)Nc1cc(Cl)ccc1N1CCOCC1, COCC(C)NC(=O)c1ccc(Cl)c(Cl)c1 (centres undefined), COc1ccc(S(=O)(=O)NC(CC(=O)NCc2ccccc2OC)c2ccco2)cc1 (centres undefined), CCOc1ccc(Nc2oc(Cc3ccccc3)nc2C#N)cc1, COC(=O)Cn1cc(C(=O)c2cccs2)c2ccccc21, COc1ccccc1-n1cnc2cc(C(=O)NCC3CCCO3)ccc21 (centres undefined), CCn1c(SCC(=O)NCc2ccco2)nnc1-c1ccc(N)cc1, Cc1cnc(CNc2ncncc2-c2ccccc2Cl)cn1, CCOC(=O)c1c(CN2CCOCC2)n(-c2ccccc2)c2ccc(O)cc12, COc1ccc(C(=O)NCc2cn3ccccc3n2)cc1, S=c1[nH]nc(SCc2ccccc2Cl)c2[nH]cnc12, Cc1c(C(=O)OCc2cc(=O)n3cc(Br)ccc3n2)oc2ccccc12, CCCn1c(C(O)c2cc(OC)ccc2OC)nc2ccccc21 (centres undefined), CCCCC[C@H](O)CCCC(=O)O, Cc1csc(NC(=O)C2CCCN2C(=O)OCC(C)C)n1 (centres undefined), Cc1cc(C)c2c(c1)cc(C)c1nnc(SCC(=O)Nc3cc(C)on3)n12, Cc1cccc(N)c1SC1CCCCC1O (centres undefined), COc1ccc(-n2c(C)nc3c(cnn3-c3ccccc3)c2=O)cc1, CCCC(=O)Nc1cccc(-c2cn3ccsc3n2)c1, COc1ccc(-c2nc(-c3ccccc3)no2)c(OC)c1

Max dye-equivalent concentration, active:
CC(=O)N1CCC(C(=O)Nc2nc(-c3ccccc3)ns2)CC1 1700 nM, COc1ccc2[nH]c(=O)c(CN(Cc3nnnn3CCc3ccccc3)CC3CCCO3)cc2c1 (centres undefined) 300 nM, CN(C)CCCNc1c2c(c(C#N)c3nc4ccccc4n13)CCC2 94 nM, COc1cc2nc(N3CCN(C(=O)[C@@H]4CCCO4)CC3)nc(N)c2cc1OC 830 nM, COc1ccc(CCn2c(=N)c(C(=O)NCc3ccco3)cc3c(=O)n4cccc(C)c4nc32)cc1 15 nM, COc1ccccc1Cc1nc(-c2ccc(C)cc2)no1 17 nM, CN(CCc1ccccn1)S(=O)(=O)c1ccc2c3c(cccc13)C(=O)N2 790 nM, CN1CCN(S(=O)(=O)c2ccc3[nH]cc(C(=O)O)c(=O)c3c2)CC1 12 nM, COc1ccc(-c2nc3cnc(Oc4ccccc4)nc3n(Cc3cccs3)c2=O)cc1 12 nM, COc1ccc(C(=O)n2nc(-c3ccc(C)cc3)nc2N)cc1OC 31 nM, COCCNC(=O)C(c1ccc(C)o1)N(Cc1cccs1)C(=O)c1snc(C(N)=O)c1N (centres undefined) 88 nM, O=C1c2ccccc2C(O)N1Cc1ccccc1 (centres undefined) 26 nM, COc1cccc(-c2nnc(N(C)C(=O)c3ccno3)s2)c1 32 nM
